Source: ChEMBL document CHEMBL4513135, “CO-ADD screening of IQOG CSIS (Spain) compounds”
Entries with a potency or affinity are not part of this list.

Test system: Staphylococcus aureus
Conditions: Concentration 32 ug.mL-1; ASSAY_TEST Inhibition of Bacterial Growth; detection method Absorption (OD600); MEDIA CAMHB; plate type 384well; NBS; CORNING #3640; time 18 hr

How did the Inhibition turn out when `COc1ccc(-c2cc(-c3cc4ccc(OC)cc4nc3Cl)cc(=O)[nH]2)cc1` was run?
The Inhibition was 18.65%.

`COc1nc2nc3c(c(N)c2cc1C#N)CCCC3` was tested. Which Inhibition did it give?
The Inhibition was 30.12%.

With `COc1ccc2c(c1)cc(CNc1ccccc1)n2C` as the compound, how does the Inhibition read?
The Inhibition was 20.09%.

How did the Inhibition turn out when `CC(=O)/C=C/C1CCN(Cc2ccccc2)CC1` was run?
The Inhibition was 28.47%.

For `N#CC1(Br)C(=NBr)Oc2c(ccc3ccccc23)C1c1ccc([N+](=O)[O-])cc1` (stereo not drawn), which Inhibition is on record?
Its Inhibition is 36.89%.

`CCOC(=O)c1c(C)[nH]c(=O)c(C#N)c1-c1ccccc1` was tested. Which Inhibition did it give?
Its Inhibition is 37.77%.

How did the Inhibition turn out when `COc1ccc2c(c1)cc(CN)n2C` was run?
The Inhibition was 13.26%.

With `CCOC(=O)/C(C#N)=C\c1ccc(C)cc1` as the compound, how does the Inhibition read?
Its Inhibition is 28.15%.

How did the Inhibition turn out when `CSC1=NC(=Cc2cn(C(c3ccccc3)(c3ccccc3)c3ccccc3)c3ccccc23)C(=O)N1C` was run?
The Inhibition was -1.08%.

`O=C(NNCc1ccco1)c1cc2ccccc2[nH]1` was tested. Which Inhibition did it give?
The Inhibition was -6.59%.

`C#CCN(C)c1cc(C)nc(C)n1` was tested. Which Inhibition did it give?
Its Inhibition is 21.48%.

With `Cl.Cl.Cn1c(CNc2ccccc2)cc2cc(OCCCC3CCN(Cc4ccccc4)CC3)ccc21` as the compound, how does the Inhibition read?
Its Inhibition is 21.22%.

With `Cc1ccc2nc(Cl)c(/C=N/OCc3ccccc3)cc2c1` as the compound, how does the Inhibition read?
The Inhibition was 31.42%.

Which Inhibition does the source give for `N#CC1(Br)C(=NBr)Oc2ccc3ccccc3c2C1c1ccccc1[N+](=O)[O-]` (stereo not drawn) here?
The Inhibition was 23.03%.

`COc1ccc2c(c1)cc(/C=C/[N+](=O)[O-])n2C` was tested. Which Inhibition did it give?
Its Inhibition is 10.15%.

With `CCOC(=O)/C(C#N)=C\c1ccc(Cl)cc1` as the compound, how does the Inhibition read?
Its Inhibition is 19.96%.

For `CCOC(=O)C1=C(C)OC(N)=C(C#N)C1c1ccccc1OC` (stereo not drawn), which Inhibition is on record?
Its Inhibition is 23.12%.

`N#CC1=C(Cl)Oc2c(ccc3ccccc23)C1c1ccccc1[N+](=O)[O-]` (stereo not drawn) was tested. Which Inhibition did it give?
Its Inhibition is 15.73%.
